Source: PubChem BioAssay AID1159580 (chemical genetic matrix, 2015)
Hit rate of the full screen: of about 5,500 compounds, about 2,000 (36%) were called active. Another 18% or so got no clear call; they are omitted. No stated cut-off is given here; in the data, active means normalized growth mostly below about 0.91 (no sharp cut-off); inconclusive means no clear call, values can overlap the other calls; inactive means mostly above about 0.92. Some of the results follow.

Assay: chemical genetic growth profiling, strain panel (AID 1159580);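 further: tested at 20 µM; growth read once vehicle control cultures reached saturation at 30 °C; 1 = growth at the plate median or of vehicle wells; lower values mean less growth of the strain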
Conditions: growth OD

Measured: normalized growth

N[C@H](Cc1cc(I)c(Oc2ccc(O)c(I)c2)c(I)c1)C(=O)O
active: S. cerevisiae deletion strains, locus YKR001C, strain vps1, active compounds read low 0.862 | S. cerevisiae deletion strains, locus YLR418C, strain cdc73, active compounds read low 0.77 | S. cerevisiae deletion strains, locus YNL071W, strain lat1, active compounds read low 0.627 | S. cerevisiae deletion strains, locus YNL307C, strain MCK1, active compounds read low 0.613 | S. cerevisiae deletion strains, locus YPR163C, strain tif3, active compounds read low 0.909
inactive: S. cerevisiae deletion strains, locus YJR075W, strain HOC1, active compounds read low 1 | S. cerevisiae deletion strains, locus YKL009W, strain mrt4, active compounds read low 1.03 | S. cerevisiae deletion strains, locus YKL068W, active compounds read low 0.998 | S. cerevisiae deletion strains, locus YKL085W, strain MDH1 (second series), active compounds read low 0.991 | S. cerevisiae deletion strains, locus YKL085W, strain MDH1, active compounds read low 0.991 | S. cerevisiae deletion strains, locus YKL160W, strain elf1, active compounds read low 0.965 | S. cerevisiae deletion strains, locus YKL190W, strain CNB1, active compounds read low 1.01 | S. cerevisiae deletion strains, locus YKR026C, strain gcn3, active compounds read low 0.999 | S. cerevisiae deletion strains, locus YKR091W, strain srl3, active compounds read low 0.998 | S. cerevisiae deletion strains, locus YLL001W, strain dnm1, active compounds read low 0.989 | S. cerevisiae deletion strains, locus YLL026W, active compounds read low 1 | S. cerevisiae deletion strains, locus YLL041C, strain sdh2, active compounds read low 1 | S. cerevisiae deletion strains, locus YLR027C, strain aat2, active compounds read low 0.968 | S. cerevisiae deletion strains, locus YLR039C, strain RIC1, active compounds read low 0.964 | S. cerevisiae deletion strains, locus YLR058C, strain SHM2, active compounds read low 1.01 | S. cerevisiae deletion strains, locus YLR102C, strain apc9, active compounds read low 0.996 | S. cerevisiae deletion strains, locus YLR113W, strain HOG1, active compounds read low 1.04 | S. cerevisiae deletion strains, locus YLR221C, strain rsa3, active compounds read low 0.945 | S. cerevisiae deletion strains, locus YLR258W, strain gsy2, active compounds read low 0.969 | S. cerevisiae deletion strains, locus YLR262C, strain YPT6 (second series), active compounds read low 0.938 | S. cerevisiae deletion strains, locus YLR262C, strain YPT6, active compounds read low 0.953 | S. cerevisiae deletion strains, locus YLR268W, strain sec22, active compounds read low 0.909 | S. cerevisiae deletion strains, locus YLR320W, strain mms22, active compounds read low 0.941 | S. cerevisiae deletion strains, locus YLR330W, strain CHS5, active compounds read low 1.04 | S. cerevisiae deletion strains, locus YLR342W, strain FKS1 (second series), active compounds read low 0.95 | S. cerevisiae deletion strains, locus YLR342W, strain FKS1, active compounds read low 0.994 | S. cerevisiae deletion strains, locus YLR357W, strain rsc2, active compounds read low 1 | S. cerevisiae deletion strains, locus YLR370C, strain arc18, active compounds read low 0.999 | S. cerevisiae deletion strains, locus YLR371W, strain rom2, active compounds read low 0.989 | S. cerevisiae deletion strains, locus YLR384C, strain iki3, active compounds read low 0.993 | S. cerevisiae deletion strains, locus YML016C, strain PPZ1, active compounds read low 0.997 | S. cerevisiae deletion strains, locus YML032C, strain rad52, active compounds read low 0.989 | S. cerevisiae deletion strains, locus YML120C, strain ndi1, active compounds read low 0.998 | S. cerevisiae deletion strains, locus YML124C, strain tub3, active compounds read low 0.997 | S. cerevisiae deletion strains, locus YMR058W, strain fet3, active compounds read low 0.988 | S. cerevisiae deletion strains, locus YMR078C, strain ctf18, active compounds read low 1.01 | S. cerevisiae deletion strains, locus YMR125W, strain sto1, active compounds read low 0.989 | S. cerevisiae deletion strains, locus YMR129W, active compounds read low 0.999 | S. cerevisiae deletion strains, locus YMR205C, strain PFK2, active compounds read low 0.88 | S. cerevisiae deletion strains, locus YMR223W, strain ubp8, active compounds read low 0.934 | S. cerevisiae deletion strains, locus YMR231W, strain pep5, active compounds read low 0.999 | S. cerevisiae deletion strains, locus YMR263W, strain SAP30, active compounds read low 1 | S. cerevisiae deletion strains, locus YMR307W, strain GAS1, active compounds read low 0.956 | S. cerevisiae deletion strains, locus YNL067W, strain RPL9B, active compounds read low 1.01 | S. cerevisiae deletion strains, locus YNL128W, strain TEP1, active compounds read low 1.01 | S. cerevisiae deletion strains, locus YNL153C, strain GIM3, active compounds read low 0.998 | S. cerevisiae deletion strains, locus YNL183C, strain NPR1, active compounds read low 0.977 | S. cerevisiae deletion strains, locus YNL209W, strain ssb2, active compounds read low 1 | S. cerevisiae deletion strains, locus YNL233W, strain BNI4, active compounds read low 0.961 | S. cerevisiae deletion strains, locus YNL248C, strain rpa49, active compounds read low 0.986 | S. cerevisiae deletion strains, locus YNL250W, strain rad50, active compounds read low 0.988 | S. cerevisiae deletion strains, locus YNL271C, strain bni1, active compounds read low 0.989 | S. cerevisiae deletion strains, locus YNL298W, strain CLA4, active compounds read low 1 | S. cerevisiae deletion strains, locus YNL322C, strain KRE1 (second series), active compounds read low 1.02 | S. cerevisiae deletion strains, locus YNL322C, strain KRE1, active compounds read low 1.01 | S. cerevisiae deletion strains, locus YNR049C, strain mso1, active compounds read low 0.998 | S. cerevisiae deletion strains, locus YNR052C, strain pop2, active compounds read low 0.999 | S. cerevisiae deletion strains, locus YOL006C, strain TOP1, active compounds read low 0.942 | S. cerevisiae deletion strains, locus YOL012C, strain htz1 0.841 | S. cerevisiae deletion strains, locus YOL147C, strain pex11, active compounds read low 1 | S. cerevisiae deletion strains, locus YOR001W, strain rrp6, active compounds read low 1.01 | S. cerevisiae deletion strains, locus YOR061W, strain CKA2, active compounds read low 0.994 | S. cerevisiae deletion strains, locus YOR069W, strain VPS5, active compounds read low 1 | S. cerevisiae deletion strains, locus YOR070C, strain gyp1, active compounds read low 0.992 | S. cerevisiae deletion strains, locus YOR080W, strain dia2, active compounds read low 0.987 | S. cerevisiae deletion strains, locus YOR083W, strain WHI5, active compounds read low 0.965 | S. cerevisiae deletion strains, locus YOR106W, strain vam3, active compounds read low 0.935 | S. cerevisiae deletion strains, locus YOR136W, strain idh2, active compounds read low 0.97 | S. cerevisiae deletion strains, locus YOR144C, strain elg1, active compounds read low 0.994 | S. cerevisiae deletion strains, locus YOR184W, strain ser1, active compounds read low 0.889 | S. cerevisiae deletion strains, locus YOR231W, strain MKK1, active compounds read low 1.03 | S. cerevisiae deletion strains, locus YOR265W, strain rbl2, active compounds read low 0.993 | S. cerevisiae deletion strains, locus YOR270C, strain vph1, active compounds read low 0.953 | S. cerevisiae deletion strains, locus YOR290C, strain snf2, active compounds read low 0.983 | S. cerevisiae deletion strains, locus YOR316C, strain cot1, active compounds read low 1 | S. cerevisiae deletion strains, locus YPL051W, strain arl3, active compounds read low 0.95 | S. cerevisiae deletion strains, locus YPL055C, strain LGE1, active compounds read low 1 | S. cerevisiae deletion strains, locus YPL078C, strain atp4, active compounds read low 0.968 | S. cerevisiae deletion strains, locus YPL106C, strain sse1, active compounds read low 0.96 | S. cerevisiae deletion strains, locus YPL240C, strain hsp82, active compounds read low 0.982 | S. cerevisiae deletion strains, locus YPL241C, strain CIN2, active compounds read low 1.01 | S. cerevisiae deletion strains, locus YPL256C, strain CLN2, active compounds read low 1.05 | S. cerevisiae deletion strains, locus YPR119W, strain clb2, active compounds read low 0.998 | S. cerevisiae deletion strains, locus YPR141C, strain kar3, active compounds read low 1.01 | S. cerevisiae deletion strains, locus YPR167C, strain met16, active compounds read low 1.01 | S. cerevisiae deletion strains, strain wtn01, active compounds read low 0.955 | S. cerevisiae strains, strain wild type, active compounds read low 1
